BAZ2B block – inhibitors of human BAZ2B bromodomain | AlphaScreen BAZ2B-H3K14Ac peptide displacement | AID 504333 | 360,000 compounds, 4.4% hits | Potency, µM (top dose mostly 114 µM), hits mostly inhibitors; note: nearly all actives have a fitted effect of over 60% in size
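Inhibition is scored as reduced AlphaScreen emission. The BAZ2B/b-H3(5-23)K14Ac complex (50 nM each) in PBS pH 7.4, 0.01% Tween-20 meets compound (up to 110 uM) for 30 min at RT before bead addition.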
JMJD2A Tudor inh – JMJD2A Tudor domain (human) inhibition; O75164; AlphaScreen JMJD2A-Tudor / H3K4me3 peptide binding; Potency, µM (highest dose often 114 µM), usual class: inhibitors; 390,000 compounds, 4.4% hits; note: nearly all actives have a fitted effect of over 50% in size
HP1b chromo inh – inhibitors of HP1-beta chromodomain binding to methylated histone tails; P83916; AlphaScreen HP1-beta / biotin-H3K9me3 peptide binding; Potency, µM (doses to about 114 µM), hits mostly inhibitors; 390,000 compounds, 0.56% hits; AID 540317; note: nearly all actives have a fitted effect of over 70% in size
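AlphaScreen: HP1-beta (50 nM) preformed 30 min with biotin-H3(1-18)K9me3 peptide (50 nM) in PBS pH 7.4, 0.01% Tween-20. Compound added for 30 min at RT, then streptavidin donor/nickel chelate acceptor beads (10 ug/mL) for 30 min.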
L3MBTL1 inh – L3MBTL1 (human) inhibition; Q9Y468; AlphaScreen L3MBTL1–H3K9me1 peptide binding; Potency, µM (doses to about 57.1 µM), hits mostly inhibitors; 230,000 compounds, 0.66% hits; AID 485360; note: nearly all actives have a fitted effect of over 60% in size
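L3MBTL1 (50 nM) pre-complexed 30 min with biotinylated H3(1-15)K9me1 peptide (75 nM), then compounds added for 30 min at room temperature; AlphaScreen streptavidin donor/nickel chelate acceptor beads (10 ug/mL final) read after 30 min dark incubation.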
GLS inhibitor – inhibitors of human glutaminase (GLS). O94925. AID 624170. 410,000 compounds, 0.21% hits. Potency, µM (series often up to 45.5 µM), hits mostly inhibitors. GLS enzymatic activity, qHTS titration
Target sequence (O94925 whole entry, looked up): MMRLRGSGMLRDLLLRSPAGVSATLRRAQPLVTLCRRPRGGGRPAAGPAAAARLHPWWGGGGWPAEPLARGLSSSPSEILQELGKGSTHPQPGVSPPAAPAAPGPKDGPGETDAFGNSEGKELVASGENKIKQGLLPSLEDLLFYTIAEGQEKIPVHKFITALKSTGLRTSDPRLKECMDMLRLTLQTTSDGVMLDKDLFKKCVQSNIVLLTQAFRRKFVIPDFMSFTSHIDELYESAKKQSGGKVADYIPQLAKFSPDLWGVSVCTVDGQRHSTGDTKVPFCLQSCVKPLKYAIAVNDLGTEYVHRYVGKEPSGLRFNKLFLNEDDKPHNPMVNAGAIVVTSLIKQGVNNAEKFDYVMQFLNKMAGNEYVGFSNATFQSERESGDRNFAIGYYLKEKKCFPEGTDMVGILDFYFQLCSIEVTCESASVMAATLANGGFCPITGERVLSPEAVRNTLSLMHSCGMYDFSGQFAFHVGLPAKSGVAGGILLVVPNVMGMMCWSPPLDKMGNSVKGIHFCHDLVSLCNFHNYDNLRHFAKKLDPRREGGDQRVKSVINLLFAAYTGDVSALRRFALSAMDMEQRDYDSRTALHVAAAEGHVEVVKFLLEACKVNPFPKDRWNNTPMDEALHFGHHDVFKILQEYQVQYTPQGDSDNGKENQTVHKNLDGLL
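hKGA in 45 mM KH2PO4 (pH 8.2), 0.02% Tween-20 with compound, then 1mM L-Glutamine (stock as added) plus glutamate oxidase/HRP/Amplex red coupling mix. Fluorescence read initially and after 30 min at RT; signal change reflects glutamate formation.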
G9a block – blocks human histone lysine methyltransferase G9a. Q96KQ7. Potency, µM (doses to about 102 µM), most hits filed as inhibitors. AID 504332. G9a H3K9 monomethylation, AlphaScreen, 2 h. 350,000 compounds, 8.8% hits; note: nearly all actives have a fitted effect of over 75% in size
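Readings reflect AlphaScreen signal from monomethyl-H3K9 antibody detection. HMT at 20 nM; substrate b-H3K9 500 nM; cofactor SAM 20 uM; 2 h RT reaction; compounds tested as titrations in qHTS with 15 min preincubation.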
Large screens that a line does not name were inactive. Rows were chosen to be rich in hits. Some 10% of all compounds tested hit in one or more screens of this group. Calls come from the whole dose curve; as a rule, active = well fitted curve in the direction sought with a large enough effect; inconclusive = small, poorly fitted or top-dose-only effect, or another doubt; inactive = no such curve, though single readings can be large; an effect the other way counts as inactive or inconclusive.

COC(=O)c1ccc2nc(C)cc(Nc3cccc(Cl)c3C)c2c1	G9a block inconclusive (no result: L3MBTL1 inh)
CO[C@@]1(NC(=O)Cc2cccs2)C(=O)N2C(C(=O)O)=C(COC(N)=O)CSC21 (stereo not given in full)	none (no result: BAZ2B block, JMJD2A Tudor inh, HP1b chromo inh, L3MBTL1 inh, GLS inhibitor)
Cc1ccc(C(=O)NC(=S)/C=C2\N(C)c3ccccc3C2(C)C)cc1	BAZ2B block 13µM, JMJD2A Tudor inh 22µM, HP1b chromo inh 13µM, L3MBTL1 inh inconclusive, G9a block 14µM
NS(=O)(=O)c1ccc(NNC(=O)c2ccccc2)cc1	none (no result: L3MBTL1 inh, G9a block)
CCOc1cc(C2CC(=O)NC(SCC)=C2C#N)ccc1O (stereo not given)	G9a block 50µM (no result: L3MBTL1 inh)
Nn1c(=S)[nH]c2sc3c(c2c1=O)CCCC3	none (no result: BAZ2B block, L3MBTL1 inh, G9a block)
CC(=O)C1=C(O)C(=O)N(CCCCCC(=O)O)C1c1ccc(N(C)C)cc1 (stereo not given)	BAZ2B block 79µM, JMJD2A Tudor inh 32µM, G9a block inconclusive (no result: L3MBTL1 inh)
Cc1ccccc1CN1C(=O)c2ccccc2Sc2ccc(C(=O)NC3CCCCC3)cc21	none (no result: L3MBTL1 inh)
COn1cnnc1-c1ccccc1	G9a block 13µM
CCCc1nnc(NC(=O)c2cc(=O)c3cc(C)c(C)cc3o2)s1	none (no result: L3MBTL1 inh)
COc1ccc(C2c3c(-c4ccccc4O)n[nH]c3C(=O)N2Cc2ccco2)cc1 (stereo not given)	BAZ2B block 35µM, JMJD2A Tudor inh inconclusive (no result: L3MBTL1 inh)
Cc1sc(-c2cc3ccccc3oc2=O)nc1-c1ccc(Cl)cc1	none (no result: L3MBTL1 inh)
CNC(=S)N(CCc1c(C)[nH]c2ccc(C)cc12)Cc1ccc(OC)c(OC)c1	BAZ2B block 32µM, JMJD2A Tudor inh inconclusive, G9a block 50µM
CCCOC(=O)C1=C(C)NC2=C(C(=O)C(C(=O)OC)C(C)C2)C1c1ccc(N(CC)CC)cc1 (stereo not given)	BAZ2B block inconclusive, G9a block 3.5µM
CC(NS(C)(=O)=O)C(c1cccs1)N1CCN(c2ccccc2)CC1 (stereo not given)	none
O=C1NC(c2cc(Cl)cc([N+](=O)[O-])c2O)Nc2ccccc21 (stereo not given)	BAZ2B block 39.8µM, JMJD2A Tudor inh inconclusive, GLS inhibitor inconclusive (no result: G9a block)
COc1ccc(OC)c(CNc2ccc3c(c2)nc(C)n3C)c1	G9a block 35µM (no result: L3MBTL1 inh)
Cc1cccc(Nc2sc(C(=O)c3ccc(Cl)cc3)c(N)c2C(N)=O)c1	BAZ2B block inconclusive (no result: L3MBTL1 inh)
Cc1cc(C)c(S(=O)(=O)Nc2ccc(-c3ccc(N4CCCCCC4)nn3)cc2)c(C)c1	none (no result: L3MBTL1 inh)
Cc1cc(-c2ccccc2)nc(N/N=C/c2ccc(N(C)C)cc2)n1	JMJD2A Tudor inh 35.5µM, HP1b chromo inh inconclusive (no result: BAZ2B block, L3MBTL1 inh, G9a block)
Cc1ccc(-n2cccc2/C=C2/C(=N)N3C(=NC2=O)SN=C3S(C)(=O)=O)cc1Cl	BAZ2B block 45µM, JMJD2A Tudor inh 45µM, L3MBTL1 inh inconclusive, G9a block 50µM
COc1cc(NC(=S)NCCO)c(OC)cc1Cl	HP1b chromo inh inconclusive (no result: G9a block)
O=C(CSc1nc2ccccc2s1)Nc1cc(S(=O)(=O)N2CCOCC2)ccc1O	BAZ2B block inconclusive, JMJD2A Tudor inh 50µM, G9a block inconclusive
Cc1ccc2oc(C(=O)N(Cc3ccccc3F)C3CCS(=O)(=O)C3)c(C)c2c1 (stereo not given)	none (no result: L3MBTL1 inh)
COc1ccc(OC)c(C(C[N+](=O)[O-])c2c(C)cc3ccccn23)c1 (stereo not given)	BAZ2B block inconclusive, JMJD2A Tudor inh inconclusive, HP1b chromo inh inconclusive, G9a block 44.7µM (no result: L3MBTL1 inh)
O=C(O)CCCCCN1C(=O)C(O)=C(C(=O)/C=C/c2ccccc2)C1c1ccc2c(c1)OCO2 (stereo not given)	BAZ2B block inconclusive, JMJD2A Tudor inh 22µM, G9a block 50µM
CN(CC(=O)Nc1cccc(C(F)(F)F)c1)Cc1ccccc1	none (no result: L3MBTL1 inh)
Oc1cc(CNC2CCCCC2)c(O)cc1CNC1CCCCC1	JMJD2A Tudor inh 22µM, HP1b chromo inh 14µM, GLS inhibitor inconclusive (no result: BAZ2B block, L3MBTL1 inh, G9a block)
O=C(/C=C/c1ccccc1Cl)NC1CCS(=O)(=O)C1 (stereo not given)	JMJD2A Tudor inh 5µM, GLS inhibitor inconclusive
CCOc1ccc(C(=O)N[C@H](C(=O)Nc2ccccc2OC)C(C)C)cc1	none (no result: L3MBTL1 inh)
CCOC(=O)C1CCCN(c2cc(NCCCO)c([N+](=O)[O-])c3nonc23)C1 (stereo not given)	none (no result: JMJD2A Tudor inh, HP1b chromo inh, GLS inhibitor)

From PubChem
